Bioassay records deposited in PubChem BioAssay by National Center for Advancing Translational Sciences (NCATS).
Tb PFK block = inhibitors of T. brucei phosphofructokinase | T. brucei PFK, ADP-Glo luminescence | Potency, µM (top dose mostly 57.5 µM), without a hit: top-dose activity, negative = inhibition, most hits filed as inhibitors | hit rate 0.17% among 330,000;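 also: 0% = uninhibited 1x PFK enzyme wells and -100% = no-enzyme wells; nearly all actives have a fitted effect of over 60% in size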
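1.25 nM PFK with 0.5 mM F6P and 0.1 mM ATP in 0.1 M TEA pH 8.0, 5 mM MgCl2, incubated 45 min at room temperature; ADP measured by ADP-Glo luminescence; compounds titrated up to 57 uM.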
ELG1 DNA repair = ELG1-dependent DNA repair inhibition. HEK293T ELG1-luciferase reporter, luminescence, 16 h; DNA damage induced by 5-fluorouridine. Potency, µM (top dose mostly 46.1 µM), inactives show top-dose activity change, negative = inhibition, most hits filed as inhibitors. hit rate 2.3% among 330,000; also: % is scaled to controls: 0 for no effect and ±100 for the full control effect; nearly all actives have a fitted effect of over 55% in size
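In this reporter screen, reduction of luminescence relative to DMSO vehicle indicated activity. Compounds and 5-fluorouridine were added together to 2,000 cells per well, incubated for 16 hr at 37 °C, then developed with ONE-Glo.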
Rango-impB inh = Rango-importin beta binding inhibition; AID 540263; Q14974; Potency, µM (series often up to 92.2 µM), inactives show at the top dose inhibition of complex formation; hit rate 0.031% among 340,000; Rango CFP/YFP FRET sensor + importin beta, 45 min; calls by dose curve;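 also: 0% = DMSO wells and 100% = buffer wells lacking importin beta; nearly all actives have a fitted effect of over 15% in size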
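FRET biosensor Rango (snurportin 1 IBB between N-terminal EYFP and C-terminal Cerulean), 50 nM in PBS/1 mM DTT/0.02% Tween-20/0.1% BSA, preincubated 5 min RT with compound; 0.125 microM importin beta added, 45 min RT, CFP/YFP FRET ratio read.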
Rango dissoc inh = inhibitors of RanGTP-induced Rango-importin beta complex dissociation; Biochemical FRET Rango-importin beta, RanGTP-induced dissociation; Potency, µM (titrated, usually from 46.1 µM), without a hit: at the highest dose activity change, negative = inhibition; hit rate 0.071% among 340,000; calls by dose curve; also: % of control where 0% means no effect; nearly all actives have a fitted effect of over 45% in size
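FRET read at 45 min, room temperature: inhibitors block the CFP/YFP signal rise when RanGTP (0.6 uM Ran, 2 mM GTP, 0.2 uM RCC1) frees Rango (0.1 uM) from importin beta (0.25 uM). Pre-read after 5 min compound exposure flags interference.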
PKM2 act = increases activity of human pyruvate kinase M2 | Potency, µM (top dose mostly 57.5 µM), inactives show top-dose activation, hits mostly activators | AID 1631 | hit rate 0.34% among 260,000 | P14618 | purified PKM2, Kinase-Glo ATP luminescence, activation; response scale: 0% is enzyme alone, no compound; also: % is scaled to controls: 0 for no effect and ±100 for the full control effect; nearly all actives have a fitted effect of over 55% in size
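Kinase-Glo luminescence reports ATP generated from ADP (0.1 mM) and PEP (0.5 mM) by purified hPK-M2 after 1 h at room temperature, pH 7.2 imidazole buffer; intermediate enzyme activity allows detecting inhibitors and activators.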
PGK inhibitor = inhibitors of T. brucei phosphoglycerate kinase; Potency, µM (highest dose often 57.5 µM), without a hit: at the top dose activity change, negative = inhibition, most hits filed as inhibitors; P07378; hit rate 0.043% among 380,000; PGK/GAPDH coupled, Kinase-Glo luminescence, 60 min; also: % is scaled to controls: 0 for no effect and ±100 for the full control effect; nearly all actives have a fitted effect of over 60% in size
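Recombinant glycosomal PGK reaction used 1,3-bisphosphoglycerate generated in-well by GAPDH (100nM final) in 100mM TEA pH 7.6, 5mM MgCl2, 0.01% Tween-20. After 60 minutes at room temperature, ATP was read by Kinase-Glo Plus luminescence end-point.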
ELG1 FLuc counter = luciferase inhibition in cell-free luciferin readout for ELG1 hits; Potency, µM (doses to about 46.1 µM), inactives show top-dose activity change, negative = inhibition, most hits filed as inhibitors; hit rate 3% among 350; shares compounds with ELG1 DNA repair; cell-free firefly luciferase luminescence counter-screen, ViewLux; also: % is scaled to controls: 0 for no effect and ±100 for the full control effect
ELG1 Luc conf = inhibits ELG1-dependent DNA repair in HEK293T cells, confirmed; shares compounds with ELG1 DNA repair; HEK293T ELG1-luciferase levels, luminescence; cells co-treated with 5-fluorouridine; Potency, µM (top dose mostly 46.1 µM), for inactives: at the top dose activity change, negative = inhibition, most hits filed as inhibitors; hit rate 68% among 670; AID 624248; also: % is scaled to controls: 0 for no effect and ±100 for the full control effect; nearly all actives have a fitted effect of over 55% in size
Target sequence (Q96QE3 whole entry, looked up): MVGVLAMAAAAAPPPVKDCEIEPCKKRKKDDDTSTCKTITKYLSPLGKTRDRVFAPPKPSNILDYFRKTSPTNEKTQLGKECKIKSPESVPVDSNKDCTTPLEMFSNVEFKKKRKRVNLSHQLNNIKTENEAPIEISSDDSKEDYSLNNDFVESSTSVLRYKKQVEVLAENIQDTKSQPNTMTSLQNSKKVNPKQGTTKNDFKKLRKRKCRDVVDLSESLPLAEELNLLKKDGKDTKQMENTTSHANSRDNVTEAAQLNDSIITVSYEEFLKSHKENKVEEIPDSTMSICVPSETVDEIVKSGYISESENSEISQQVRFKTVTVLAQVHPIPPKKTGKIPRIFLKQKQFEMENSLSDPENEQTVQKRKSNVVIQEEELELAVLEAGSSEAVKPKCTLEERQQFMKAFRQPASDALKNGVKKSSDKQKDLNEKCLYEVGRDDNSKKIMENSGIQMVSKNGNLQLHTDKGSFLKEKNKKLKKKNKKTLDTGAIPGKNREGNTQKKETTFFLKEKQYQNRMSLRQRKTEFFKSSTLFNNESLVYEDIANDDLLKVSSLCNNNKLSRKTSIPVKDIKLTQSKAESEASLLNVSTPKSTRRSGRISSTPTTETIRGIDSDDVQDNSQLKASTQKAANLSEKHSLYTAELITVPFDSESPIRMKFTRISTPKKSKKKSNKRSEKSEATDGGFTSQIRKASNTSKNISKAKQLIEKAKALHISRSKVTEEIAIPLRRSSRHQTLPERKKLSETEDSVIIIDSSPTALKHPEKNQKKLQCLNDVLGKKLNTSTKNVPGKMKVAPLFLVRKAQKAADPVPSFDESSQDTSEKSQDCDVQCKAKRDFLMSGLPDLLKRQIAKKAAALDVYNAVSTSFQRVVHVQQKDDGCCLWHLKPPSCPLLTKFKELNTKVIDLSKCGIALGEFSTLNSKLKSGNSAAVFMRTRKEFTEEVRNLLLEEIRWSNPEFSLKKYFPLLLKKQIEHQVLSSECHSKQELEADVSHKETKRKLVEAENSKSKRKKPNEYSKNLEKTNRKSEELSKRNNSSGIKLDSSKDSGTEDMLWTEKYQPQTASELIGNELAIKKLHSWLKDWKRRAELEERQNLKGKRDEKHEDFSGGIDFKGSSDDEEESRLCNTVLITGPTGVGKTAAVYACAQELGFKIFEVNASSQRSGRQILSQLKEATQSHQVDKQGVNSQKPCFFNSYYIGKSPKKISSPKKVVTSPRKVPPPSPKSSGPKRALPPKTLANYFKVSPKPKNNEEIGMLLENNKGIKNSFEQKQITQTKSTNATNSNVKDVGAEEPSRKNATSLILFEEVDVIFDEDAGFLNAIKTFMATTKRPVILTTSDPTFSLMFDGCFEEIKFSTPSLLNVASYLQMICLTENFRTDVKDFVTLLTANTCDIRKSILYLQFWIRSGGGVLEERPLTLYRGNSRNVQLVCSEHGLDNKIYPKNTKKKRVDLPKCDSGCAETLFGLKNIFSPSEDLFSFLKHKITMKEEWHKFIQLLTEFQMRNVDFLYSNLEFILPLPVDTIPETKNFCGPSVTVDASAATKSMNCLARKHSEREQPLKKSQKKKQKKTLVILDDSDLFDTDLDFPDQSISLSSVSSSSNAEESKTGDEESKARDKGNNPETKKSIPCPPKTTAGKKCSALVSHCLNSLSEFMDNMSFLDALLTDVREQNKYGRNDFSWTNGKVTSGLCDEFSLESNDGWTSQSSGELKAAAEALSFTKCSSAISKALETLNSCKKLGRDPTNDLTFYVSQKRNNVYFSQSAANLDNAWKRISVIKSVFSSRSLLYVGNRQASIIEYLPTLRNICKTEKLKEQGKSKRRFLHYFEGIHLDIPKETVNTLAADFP
ELG1 MMS Luc = MMS-stimulated human ELG1 repair inhibition, confirmed | shares compounds with ELG1 DNA repair | HEK293T luciferase-tagged ELG1 level, MMS stimulated | Potency, µM (top dose mostly 46.1 µM), without a hit: top-dose activity change, negative = inhibition, hits mostly inhibitors | hit rate 53% among 670; also: % is scaled to controls: 0 for no effect and ±100 for the full control effect; nearly all actives have a fitted effect of over 60% in size
ELG1 5-FU = confirmation of ELG1 repair inhibitors: viability with 5FU | shares compounds with ELG1 DNA repair | cell viability with 5-FU, ELG1-dependent repair | Potency, µM (series often up to 46.1 µM), inactives show top-dose activity change, negative = viability loss, most hits filed as cytotoxic | 670 tested, under 10 active;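 also: ELG1-luc HEK293T cells cotreated with 5-fluorouridine at 10 µM final; viability measured 16 h after compound addition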
ELG1 MMS cell = confirmation of ELG1 repair inhibitors: viability with MMS | shares compounds with ELG1 DNA repair | Cell viability with MMS, ELG1-dependent DNA repair | Potency, µM (highest dose often 46.1 µM), inactives show at the top dose activity change, negative = viability loss, usual class: cytotoxic | hit rate 33% among 670 | AID 624251;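 also: ELG1-luc HEK293T cells co-treated with 10 µM MMS; viability read 16 h after compound addition; % is scaled to controls: 0 for no effect and ±100 for the full control effect; nearly all actives have a fitted effect of over 60% in size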
ELG1 unstim viab = affects unstimulated cell viability, ELG1 hit counter-screen; shares compounds with ELG1 DNA repair; cell viability counter-screen, unstimulated, luminescence; Potency, µM (highest dose often 45.9 µM), for the others: at the highest dose activity change, negative = loss of viability, hits mostly cytotoxic; hit rate 8% among 900; AID 624252;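 also: compound exposure lasted 16 hours before reading; % is scaled to controls: 0 for no effect and ±100 for the full control effect; nearly all actives have a fitted effect of over 55% in size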
FLuc biochem = firefly luciferase inhibition counter-screen; shares compounds with ELG1 DNA repair; purified firefly luciferase, luminescence counter-screen; Potency, µM (series often up to 57.5 µM), inactives show at the top dose activity, negative = inhibition, most hits filed as inhibitors; hit rate 10% among 350; AID 624253; also: % is scaled to controls: 0 for no effect and ±100 for the full control effect
Starred values were filed as active, the others as inactive; [ ] = dose if it differs, or a comment. An excerpt weighted towards active compounds, which were near 2.4% of everything screened. Unless noted, calls follow the shape of the dose curve; as a rule, active = well fitted curve in the direction sought with a large enough effect; inconclusive = small, poorly fitted or top-dose-only effect, or another doubt; inactive = no such curve, though single readings can be large; an effect the other way counts as inactive or inconclusive. Potency is read from the fitted curve at half-maximal effect.

CNC(=S)N1N=C(c2ccc(OC)cc2)CC1c1ccc(Cl)cc1Cl (stereo not drawn) was read as Tb PFK block -2.2%, ELG1 DNA repair 4.61µM*, Rango-impB inh -0.9%, Rango dissoc inh -1.8%, PKM2 act -4.1%, PGK inhibitor inactive, ELG1 Luc conf inconclusive, ELG1 MMS Luc -21.7%, ELG1 5-FU inconclusive, ELG1 MMS cell -7.0% and ELG1 unstim viab 2.6%.
Screening COCCOC(=O)C1=C(C)NC(SCC(=O)NC(C)(C)C)=C(C#N)C1c1ccco1 (stereo not drawn) returned Tb PFK block 0.4%, ELG1 DNA repair inconclusive, Rango-impB inh -0.4%, Rango dissoc inh 26.0%, PKM2 act 17.0% and PGK inhibitor inactive.
COc1cc2c(cc1OC)CN(c1nc(CN3CCOCC3)nc3sc4c(c13)CCCC4)CC2 was read as Tb PFK block -1.3%, ELG1 DNA repair 2.91µM*, Rango-impB inh -4.1%, Rango dissoc inh inconclusive, PKM2 act -1.1%, PGK inhibitor inactive, ELG1 FLuc counter inconclusive, ELG1 Luc conf 3.97µM*, ELG1 MMS Luc 9.97µM*, ELG1 5-FU inconclusive, ELG1 MMS cell 15.8µM*, ELG1 unstim viab inconclusive and FLuc biochem -6.5%.
Screening Cc1ccc(-c2[nH]ncc2/C=N/n2c(COc3ccccc3)nc3ccccc3c2=O)cc1 returned Tb PFK block 0.3%, ELG1 DNA repair 5.17µM*, Rango-impB inh -1.4%, Rango dissoc inh -12.1%, PKM2 act -8.1%, PGK inhibitor -7.1%, ELG1 FLuc counter -10.6%, ELG1 Luc conf 3.15µM*, ELG1 MMS Luc 19.9µM*, ELG1 5-FU inconclusive, ELG1 MMS cell 28.1µM*, ELG1 unstim viab 15.8µM* and FLuc biochem inconclusive.
Screening COc1ccc(OC)c(NC(=O)c2cc(S(=O)(=O)NCCc3ccc(Cl)cc3)ccc2F)c1 returned PGK inhibitor -9.0%.
For O=S(=O)(c1ccc2c(c1)OCCO2)N1CCN(c2ncnc3sccc23)CC1 the results were Tb PFK block 5.5%, ELG1 DNA repair 4.61µM*, Rango-impB inh -2.7%, Rango dissoc inh -5.1%, PKM2 act inconclusive, PGK inhibitor -2.5%, ELG1 Luc conf 12.5µM*, ELG1 MMS Luc 1.99µM*, ELG1 5-FU inconclusive, ELG1 MMS cell 1.77µM* and ELG1 unstim viab inconclusive.
O=C(CSCC(=O)N1CCN(c2ccccc2)CC1)Nc1nc(-c2ccc(Cl)s2)cs1 was read as Tb PFK block 3.6%, ELG1 DNA repair inconclusive, Rango-impB inh -3.5%, Rango dissoc inh 12.4%, PKM2 act -14.0%, PGK inhibitor -1.7%, ELG1 FLuc counter 17.5%, ELG1 unstim viab inconclusive and FLuc biochem -3.2%.
For O=C(CSCC(=O)N1CCCCC1)Nc1nc(-c2cccs2)cs1 the results were Tb PFK block -0.3%, ELG1 DNA repair inconclusive, Rango-impB inh 4.9%, Rango dissoc inh 6.4%, PKM2 act 2.3% and PGK inhibitor -2.5%.
O=C1C(O)CCN1Cc1ccccc1 (stereo not drawn) was read as Rango-impB inh -0.5%, Rango dissoc inh 12.3% and PGK inhibitor -2.0%.
For CCOc1cccc(-c2nnc(SCC(=O)Nc3cc(C)ccc3OC)n2N)c1 the results were Tb PFK block 3.2%, ELG1 DNA repair 0.581µM*, Rango-impB inh 0.2%, Rango dissoc inh -2.9%, PKM2 act -8.1%, PGK inhibitor -3.5%, ELG1 FLuc counter 1.3%, ELG1 Luc conf inconclusive, ELG1 MMS Luc -18.1%, ELG1 5-FU 8.6%, ELG1 MMS cell 0.2%, ELG1 unstim viab -4.7% and FLuc biochem -8.3%.
`COc1ccc(CC(=O)Nc2sc3c(c2C(N)=O)CCCC3)cc1` gave Tb PFK block -13.9%, ELG1 DNA repair inconclusive, Rango-impB inh 0.1%, Rango dissoc inh -26.5% and PGK inhibitor -1.2%.
Cc1cccc(C)c1NC(=O)CN1C(=O)C2CC=CCC2C1=O (stereo not drawn) was read as Tb PFK block -12.8%, ELG1 DNA repair 8.3%, Rango-impB inh 0.5%, Rango dissoc inh 3.3% and PGK inhibitor inactive.
COc1cc2c(cc1NC(=O)CSc1nnc(Cc3cccs3)n1C)oc1ccccc12 was read as Tb PFK block -0.2%, ELG1 DNA repair inconclusive, Rango-impB inh 2.0%, Rango dissoc inh 0.9%, PKM2 act -2.0% and PGK inhibitor inactive.
For CCc1ccc(-c2nc(CN3CCC(C(=O)N4CCN(c5ccccn5)CC4)CC3)c(C)o2)cc1 the results were Tb PFK block -4.0%, ELG1 DNA repair 4.11µM*, Rango-impB inh 2.0%, Rango dissoc inh 0.2%, PKM2 act 2.6%, PGK inhibitor 0.0%, ELG1 Luc conf 7.05µM*, ELG1 MMS Luc 7.91µM*, ELG1 5-FU -5.3%, ELG1 MMS cell 7.91µM* and ELG1 unstim viab inconclusive.
